RECQ1 helicase: qHTS Assay for Inhibitors of RecQ-Like Dna Helicase 1 (RECQ1); ATP-dependent DNA helicase Q1 (Homo sapiens), P46063; RECQ1 DNA unwinding, red fluorescence kinetic read; Potency, µM (series often up to 57.3 µM), inactives show top-dose activity, negative = inhibition, actives largely listed as inhibitors; actives 0.54% (n = 240,000); AID 2549, 2010;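 also: plate controls were vehicle for no effect and no enzyme for full effect; nearly all actives have a fitted effect of over 30% in size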
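50 nM RECQ1T1 preincubated 15 min with compound in Tris pH 8.0 buffer with MgCl2, DTT, Tween-20 and 2.5 ug/ml poly(dI-dC); started with 200 nM TAMRA/BHQ-2 forked duplex and 2 mM ATP. Unwinding read as fluorescence (525/598 nm), two reads 2 h apart.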
L3MBTL1 inh: qHTS Assay for the Inhibitors of L3MBTL1; Potency, µM (titrated, usually from 57.1 µM), without a hit: top-dose activity, negative = inhibition, most hits filed as inhibitors; AlphaScreen L3MBTL1–H3K9me1 peptide binding; Lethal(3)malignant brain tumor-like protein 1 (Homo sapiens), Q9Y468; actives 0.66% (n = 230,000); AID 485360, 2010; also: nearly all actives have a fitted effect of over 60% in size
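L3MBTL1 (50 nM) pre-complexed 30 min with biotinylated H3(1-15)K9me1 peptide (75 nM), then compounds added for 30 min at room temperature; AlphaScreen streptavidin donor/nickel chelate acceptor beads (10 ug/mL final) read after 30 min dark incubation.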
WRN inhibitor: qHTS for Inhibitors of WRN Helicase | Bifunctional 3'-5' exonuclease/ATP-dependent helicase WRN (Homo sapiens), Q14191 | WRN helicase unwinding, fluorescent forked duplex, kinetic | Potency, µM (highest dose often 114 µM), for inactives: at the highest dose activity change, negative = inhibition, usual class: inhibitors | actives 0.46% (n = 360,000) | AID 651768, 2012; also: nearly all actives have a fitted effect of over 55% in size
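Screening of the MLSMR collection measured strand separation of a quenched forked DNA duplex (100 nM) by 20 nM WRN with 2 mM ATP, all final. Compounds were preincubated with enzyme 15 min at room temperature.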
FEN1 inh: qHTS Assay for the Inhibitors of Human Flap endonuclease 1 (FEN1); P39748; Recombinant FEN1 flap cleavage, fluorescence, 15 min; Potency, µM (highest dose often 114 µM), inactives show top-dose activity change, negative = inhibition, most hits filed as inhibitors; actives 0.35% (n = 390,000); also: nearly all actives have a fitted effect of over 65% in size
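FEN1 at 10 nM preincubated with compounds 15 min at room temperature, then flap DNA substrate added at 50 nM final. Signal read at 0 and 15 min; concentration-response fitted with four-parameter Hill equation.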
BLM inh: qHTS Assay for Inhibitors of Bloom's syndrome helicase (BLM); RecQ-like DNA helicase BLM (Homo sapiens), P54132; recombinant BLM DNA unwinding, fluorescence dequenching; Potency, µM (highest dose often 56.1 µM), for the others: at the highest dose activity change, negative = inhibition, usual class: inhibitors; actives 0.2% (n = 350,000); AID 2528, 2010;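 also: plate controls were vehicle for no effect and no enzyme for full effect; nearly all actives have a fitted effect of over 35% in size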
Active calls of the source: *; i = inactive; u = inconclusive; x = not tested or not shown; [ ] = dose if it differs, or a comment. In the library only some 0.99% were active in any assay of this set; here they are far more common. Calls follow the shape of the dose curve; as a rule, active = well fitted curve in the direction sought with a large enough effect; inconclusive = small, poorly fitted or top-dose-only effect, or another doubt; inactive = no such curve, though single readings can be large; an effect the other way counts as inactive or inconclusive. Unless noted, % is scaled to controls: 0 for no effect and ±100 for the full control effect; potency is read from the fitted curve at half-maximal effect.

SMILES	RECQ1 helicase	L3MBTL1 inh	WRN inhibitor	FEN1 inh	BLM inh
Nc1nc(NC(=O)C(Cl)(Cl)Cl)nn1-c1ccccc1	1%	28µM*	2%	1%	2%
COc1cccc(/C=C/C(=O)OCC(=O)c2ccc3c(c2)NC(=O)CO3)c1	x	-5%	-4%	-7%	x
CCOC(=O)c1ccc(NC(=O)COc2ccc(S(=O)(=O)N3CCCC3)cc2)cc1	i	x	-2%[57.1 µM]	-25%	-7%
CC(/C=C1\SC(=O)N(CCCC(=O)O)C1=O)=C\c1ccccc1	-6%	-4%	-13%	16%	2%
O=c1[nH]c2cnccc2n1-c1ccccc1	i	5%	9%	7%	-1%
Cc1cccc(CCN(CC(=O)NC(C)(C)C)C(=O)c2csnn2)c1	i	10%	-35%	4%	-1%
NCCC[C@@H](CC(=O)N[C@@H]1CCNC[C@H]1C(=O)N[C@H](CC(=O)N[C@@H](CCC(=O)O)CC(=O)O)Cc1ccccc1)NC(=O)C[C@H](CO)NC(=O)[C@@H]1CNCC[C@H]1N	4%	x	x	x	22µM*
O=C(NCCS(=O)(=O)NC1CCCCC1)c1ccc2c(c1)OCO2	x	5%	1%	-3%	x
Cc1ccc(C)c(N=Nc2ccc(O)c3ncccc23)c1	-18%	x	1%	-12%	-16%
C=CCNC(=O)/C(=C\c1ccco1)NC(=O)c1ccco1	x	2%	8%	12%	-3%
Cc1cc(C)c2c(=O)c(C#N)coc2c1	-21%	3%	56µM*	u	-6%
C=C(C)C(=O)Nc1cccc(C2=NOC3(C2)C[C@@H](C(N)=O)N(C(=O)/C(C)=C/C)C3)c1 (some centres undefined)	18µM*	x	u	-20%	-1%
CCN(CC)C(=O)CC(c1cc(OC)c(OC)c(OC)c1)c1c(OC)cc(OC)c2ccc(=O)oc12 (centres undefined)	-5%	x	-6%	-11%	2%
CCN(CC)C(=O)CSc1nc2ccc(NC(=O)CSc3nnc(N)s3)cc2s1	u	u	-19%[57.1 µM]	-16%	-20%
CCOc1ccc(/C=C2\CCC(C3CCCC3)C2=O)cc1 (centres undefined)	x	x	6%	11%	-5%
O=C(C#Cc1ccccc1)c1ccccc1	x	x	45µM*	x	x
Fc1ccc(C[n+]2csc3ccccc32)cc1	-1%	-7%	56µM*	1%	1%
CC(C)=CCN1CCN(Cc2cnc(N3CCOCC3)s2)CC1CCO (centres undefined)	-5%	-21%	-33%	-1%	-6%
Cc1ccc(N(C(=O)c2ccc(S(=O)(=O)N3CCCC3)cc2)C2C=CS(=O)(=O)C2)cc1 (centres undefined)	x	x	-28%	6%	-6%
O=C(Nc1ccc(O)cc1)c1ccc2c(c1)C(=O)N(Cc1ccco1)C2=O	-8%	u	u	-17%	-9%
CCOc1ccc(C2CC(=O)NC(NC(=O)c3ccc(C)cc3)=N2)cc1 (centres undefined)	x	x	x	-5%	-1%
COc1cc2c(NC3CCN(C)CC3)nc(N3CCCN(C)CC3)nc2cc1OCCCCN(C)C	x	x	x	28µM*	x
CN(CC(=O)Nc1ccc(F)cc1)C(=O)c1cc([N+](=O)[O-])ccc1N1CCOCC1	x	-2%	-6%	-3%	x
CCc1ccc(/C=C2/SC(N3CCOCC3)=NC2=O)cc1	-7%	3%	-8%	4%	0%
Cc1ccc(S(=O)(=O)/N=C2\C=C(NS(=O)(=O)c3ccccc3)C(=O)c3ccccc32)c(C)c1	x	x	-22%	-2%	x
SMILES	RECQ1 helicase	L3MBTL1 inh	WRN inhibitor	FEN1 inh	BLM inh
CNc1nc(-c2ccccc2)[n+](-c2ccc(C)cc2)s1	-6%	-5%	50µM*	3%	5%
O=c1c2cc(-c3ccccc3)sc2nc2n1CCC2	i	-4%	x	x	-12%
O=C1c2ccccc2C(=O)C12OC2c1cccc2ccccc12 (centres undefined)	3%	14µM*	-10%[57.1 µM]	-8%	18µM*
O=C(COC(=O)c1ccc2ncsc2c1)NC(=O)C1CCCCC1	x	x	x	14%	x
O=C(C[n+]1ccc(CCSc2ccc(F)cc2)cc1)c1ccccc1	-6%	-22%	40µM*	40µM*	3%
COc1ccc(NC(=O)CC(NCc2ccccn2)C(=O)O)cc1 (centres undefined)	-3%	14µM*	0%	-8%	3%
CCCN1C(=O)/C(=C/c2ccc(C)o2)SC1=Nc1ccc(OCC)cc1	1%	-14%	-10%	-3%	-6%
COc1ccc(C(=O)c2ccc(O)cc2)c(O)c1O	14µM*	x	x	x	-8%
Cc1ccccc1C(=O)Nc1ccccc1C(=O)N1CCC(C)CC1	x	x	1%	89µM*	-2%
Cc1noc(NS(=O)(=O)c2ccc(NC(=O)CSc3nnc4c(n3)[nH]c3ccccc34)cc2)c1C	-4%	-6%	89µM*	-1%	-1%
Cc1ccccc1-n1sc2cc(F)ccc2c1=O	-2%	x	14µM*	79µM*	1%
CCCCSCc1[nH]c(=O)[nH]c1C(=O)CCCCC(=O)OCC	-3%	-2%	-7%	-4%	-1%
[O-][n+]1cccc2c(Br)cc(Br)c(O)c21	-10%	x	-15%	u	-15%
CCCCCCCCCCCCCCCC[n+]1ccc(C)c2ccccc21	x	x	x	79µM*	x
O=C(CC1SC(=O)N(c2ccccc2)C1=O)Nc1ccccc1 (centres undefined)	-6%	-5%	40µM*	12%	-1%
COc1ccc(N2C(=O)C3CC(C)=C(C)CC3C2=O)c(OC)c1 (centres undefined)	-2%	x	2%	0%	-4%
N#CCCn1c(=O)c(CCc2ccccc2)nc2cnc(Oc3ccccc3)nc21	-13%	x	x	x	-14%
O=C(CSc1nccn1-c1ccccc1)NCc1ccc2c(c1)OCO2	0%	x	-27%	-9%	-4%
CCCSc1nc(C)c(-c2csc(C(C#N)=C3CCCC3)n2)cc1C#N	7.9µM*	u	u	-18%	-6%
Oc1c(CN2CCOCC2)cc(CN2CCOCC2)c(O)c1O	x	x	22µM*	u	x
COCCN(C(=O)c1cc2c(s1)CCCCC2)c1c(N)n(CC(C)C)c(=O)[nH]c1=O	x	33%	-8%	13%	x
Cc1ccc2nc(SC(C)C(=O)NC3CCCc4ccccc43)[nH]c2c1 (centres undefined)	-12%	5%	-22%	-23%	-2%
C=Cc1ccc(N=Cc2ccc(N(C)C)cc2)cc1	x	x	x	-21%	x
CC(=O)c1ccc(N2CCN(C(=S)Nc3ccccc3)CC2)cc1	-14%	-4%	-4%	-6%	2%

Screening data as filed in PubChem.
